Compounds with a hit are over-represented: about 1.3% of the library has one in this group of screens.
Bfl-1 A1 inh = inhibitors of the anti-apoptotic protein A1, read as caspase activation | MEF A1-2A-BIM cells, Caspase-Glo 3/7 luminescence, 3 h; percent of clofoctol response, vehicle zero | caspase activation, % (no concentration beside the values) | 330,000 tested, 0.066% active | AID 2462;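 active means over half of replicate activation scores above 10%, or exactly half above 10 with the replicate mean above 10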
GRK2 aptamer HTS = human GRK2 inhibition via aptamer displacement. 330,000 tested, 0.59% active. AID 488847. bead flow cytometry, FAM-aptamer displacement from GRK2. P25098. inhibition of aptamer binding, % at 10 µM;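 active means inhibition of aptamer binding above 40%, roughly 3 SD of noise, on plates passing a quality check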;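 further: median bead fluorescence of bound FAM aptamer so fluorescent compounds give negative values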
VLA-4 inh = inhibition in a human VLA-4 binding assay | P13612 | VLA-4 expressing cells, ligand binding flow cytometry | inhibition, % (about 7 µM as worked out from the volumes in the protocol) | 330,000 tested, 0.2% active; in the data active means inhibition above about 50%
B2AR ag = agonists of human beta-2 adrenergic receptor inducing internalization; P07550; Am2.2-beta2AR cells, FAP receptor internalization, flow cytometry; response, % (test concentration not listed); 340,000 tested, 0.43% active; AID 504454;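 active means response above a set limit, near 3 SD of response in nonfluorescent compounds, cut at about 42% in these data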
Target sequence (P07550 whole entry, looked up): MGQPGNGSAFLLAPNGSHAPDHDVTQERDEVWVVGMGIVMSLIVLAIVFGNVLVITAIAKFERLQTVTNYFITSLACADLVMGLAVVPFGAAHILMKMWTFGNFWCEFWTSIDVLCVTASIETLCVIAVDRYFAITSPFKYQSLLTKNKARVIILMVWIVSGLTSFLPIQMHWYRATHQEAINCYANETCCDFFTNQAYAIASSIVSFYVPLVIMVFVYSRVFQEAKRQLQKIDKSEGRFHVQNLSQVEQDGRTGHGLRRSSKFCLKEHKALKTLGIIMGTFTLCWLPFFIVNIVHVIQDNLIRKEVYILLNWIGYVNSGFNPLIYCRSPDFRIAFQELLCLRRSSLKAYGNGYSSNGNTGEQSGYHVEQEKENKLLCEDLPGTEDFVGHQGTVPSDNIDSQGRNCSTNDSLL
NTR1 agonist = agonists of human neurotensin receptor NTR1; P30989; NTR1-U2OS beta-arrestin-GFP spot imaging, agonist mode; activation, % at 20 µM; 330,000 tested, 0.17% active; AID 493036;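 active means activation at or above 40% of the spot to cytoplasm intensity ratio, with at least 20 cells analyzed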
GRK2 CP1 = human GRK2 inhibition confirmation, cherry pick 1; shares compounds with GRK2 aptamer HTS; bead-bound GRK2, FAM-aptamer displacement, flow cytometry; aptamer displacement, % at 10 µM; 2,000 tested, 4% active;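 active means aptamer displacement above 40%, near three times the noise of non-fluorescent compounds, on plates passing quality checks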;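 further: negative values mostly reflect intrinsic compound fluorescence rather than true enhancement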
Aptamer quench 1 = fluorescent aptamer quenching in GRK2 counter-screen dose response; fluorescence change (kMESF span), kMESF (no concentration beside the values); Fluorescent RNA aptamer beads, flow cytometry; hits give high values; 110 tested, under 10 active; shares compounds with GRK2 aptamer HTS;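 active means compounds whose bead fluorescence drops by more than 37 kMESF across the dose range, marking them as dye quenchers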
FAM quench CP1 = aptamer fluorescence quenching in GRK2 counter-screen; shares compounds with GRK2 aptamer HTS; 2,000 tested, under 10 active; Carboxyfluorescein RNA aptamer on beads, flow cytometry quenching; hits give low values; fluorescence response (% of DMSO), % at 10 µM;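 active means compounds that quench the bead-bound fluorescent RNA probe, cutting fluorescence to under half of the solvent control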;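 further: counterscreen run without GRK2 so only probe quenching by compound is measured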
GRK2 confirm 2 = confirmation of human GRK2 inhibitors binding RNA aptamer site; AID 504782; inhibition of aptamer binding, % at 10 µM; bead-bound GRK2, FAM-aptamer displacement, flow cytometry; 360 tested, under 10 active; shares compounds with GRK2 aptamer HTS;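 active means inhibition of aptamer binding above 40%, about triple the noise seen with nonglowing compounds, on plates passing quality control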;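 further: negative values mostly come from compounds that fluoresce themselves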
FAM quench CP2 = counter-screen for GRK2 binding hits: quenchers of fluorescent RNA aptamer; AID 588494; carboxyfluorescein RNA aptamer beads, flow cytometry quenching; hits give low values; 360 tested, under 10 active; shares compounds with GRK2 aptamer HTS; fluorescence response vs DMSO, % at 10 µM;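 active means response vs DMSO under 50%, meaning signal dropped by over half, treated as fluorescence quencher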;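 further: labelled aptamer on streptavidin beads without GRK2 as a quench counter-screen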
Of the large screens only hits and unclear results are named; the others gave an inactive call (follow-up assays come after a bar, where shown).

Cc1cccc(N(C)S(=O)(=O)c2c(C)noc2C)c1	none
Cc1ccc[n+](CC(=O)c2ccccc2)c1	none (no result: B2AR ag)
COC(=O)C1CCN(C(=O)c2oc3c(Cl)cc(C)cc3c2C)CC1	none
CCCc1c(C(=O)N/N=C(\C)CCc2ccccc2)nnn1-c1nonc1N	GRK2 aptamer HTS 70.0 | GRK2 CP1 inactive | FAM quench CP1 inactive
O=C(Nc1ccnn1C1CCN(Cc2cccc(OCCO)c2)CC1)C1CCOC1 (stereo unspecified)	none
CC1Sc2ccc(S(=O)(=O)CCC(=O)NCc3ccccc3)cc2NC1=O (stereo unspecified)	none | GRK2 confirm 2 inactive | FAM quench CP2 inactive
CCOC(=O)c1ccccc1NC(=O)Cc1ccc(S(=O)(=O)N2CCCC2)s1	none
COc1ccccc1C(CNc1ccc(S(=O)(=O)N2CCCC2)cc1[N+](=O)[O-])N(C)C (stereo unspecified)	none
C#CCOCCOCCOCCNc1nc(N2CCN(C(=O)CCCCCCCCCCNC(=O)Cn3cc(C[C@@H](C)O)nn3)CC2)nc(N2CCN(C(=O)CCCCCCCCCCNC(=O)[C@H](CCCCN)n3cc(CCCC(=O)O)nn3)CC2)n1	none
CCc1ccccc1NC(=O)COc1ccc(N2CC(C(N)=O)CC2=O)cc1 (stereo unspecified)	none
Cc1ccc(OCC(=O)c2c(N)n(C)c(=O)n(C)c2=O)c([N+](=O)[O-])n1	GRK2 aptamer HTS 77.0 | GRK2 CP1 60.5 | Aptamer quench 1 inactive | FAM quench CP1 inactive
CCOC(=O)c1ccc(N2C(=O)CC(Sc3nc(C)cc(C)n3)C2=O)cc1 (stereo unspecified)	none
COc1ccc(C(=O)/C=C/C(=O)N(Cc2ccccc2)C(C(=O)NC2CCCCC2)c2ccncc2)c(O)c1 (stereo unspecified)	none
CC(C(=O)N(C)C1CCS(=O)(=O)C1)N1C(=O)/C(=C/c2ccc(F)cc2)SC1=S (stereo unspecified)	none
CCn1c(SCC(=O)N2CCc3ccccc3C2)nc2c1c(=O)n(C)c(=O)n2C	none
CCOc1ccc(NC(=O)CN(C)C(=O)c2cc(-c3ccco3)nc3ccccc23)cc1OCC	none (no result: Bfl-1 A1 inh, GRK2 aptamer HTS, VLA-4 inh, NTR1 agonist) | GRK2 CP1 inactive | FAM quench CP1 inactive
O=C(CNCC1CCCO1)NCc1ccco1 (stereo unspecified)	none
CCN1CCN(c2nc(N)c([N+](=O)[O-])c(Nc3ccc(C)cc3)n2)CC1	none
CN(C(=O)c1ccc(S(=O)(=O)N2CCCC2)cc1)C1CCS(=O)(=O)C1 (stereo unspecified)	none
CCC(=O)c1ccc(OCC(=O)NCCC2=CCCCC2)c(OC)c1	none
CCOc1ccc(S(=O)(=O)NCc2ccccc2Cl)cc1C(N)=O	none
CCOC(=O)c1ccc(S(=O)(=O)NNC(=O)COc2cccc(C)c2)cc1	none
COc1cc(-c2nc(-c3ccc(NC(=O)c4ccc(Br)o4)cc3)no2)cc(OC)c1OC	GRK2 aptamer HTS 82 | GRK2 CP1 inactive | FAM quench CP1 inactive
CC1=NOC(=O)/C1=C\c1ccc(-c2ccc(Br)cc2C(=O)O)o1	none
CCOC(=O)Cc1cc(=O)n2[nH]c(C)c(-c3ccc(OC)cc3)c2n1	GRK2 aptamer HTS 71 | GRK2 CP1 inactive | FAM quench CP1 inactive
Cc1cc(-c2ccc(C(C)C)c(S(=O)(=O)Nc3ccccn3)c2)on1	none
CN(Cc1ccccc1)C(=O)c1cccc(NC(=O)C2CCCN(C(=O)OC(C)(C)C)C2)c1 (stereo unspecified)	none
COc1cccc(-c2nnc(NC(=O)c3ccc(Cl)s3)o2)c1	GRK2 aptamer HTS 52 | GRK2 CP1 inactive | FAM quench CP1 inactive
COc1ccc(N2C(=O)[C@@H]3C(c4cccnc4)=NO[C@@H]3C2=O)cc1	none
O=C(C1CC(=O)N(C2CCCCC2)C1)N1CCc2ccccc21 (stereo unspecified)	none
CC(=O)N/C(=C\c1ccccc1)C(=O)NCc1ccc2c(c1)OCO2	GRK2 aptamer HTS 64.0 | GRK2 CP1 inactive | FAM quench CP1 inactive
Cc1ccc(C(=O)N2CCN(c3ncccn3)CC2)cc1NC1=NC2CS(=O)(=O)CC2S1 (stereo unspecified)	none
COc1cccc(NC(=O)CN(c2ccc(C)cc2)S(=O)(=O)c2c(C)nn(C)c2C)c1	none
CC(C)c1onc(C(=O)N(C)C2CCCCC2)c1[N+](=O)[O-]	GRK2 aptamer HTS 54 | GRK2 CP1 inactive | FAM quench CP1 inactive
Cc1cc(Cl)c2oc(C(=O)NC3CCC(O)CC3)c(C)c2c1 (stereo unspecified)	GRK2 aptamer HTS 65.0 | GRK2 CP1 inactive | FAM quench CP1 inactive
COc1ccccc1C(=O)OCC(=O)Nc1ccc(Cl)cn1	none
Cn1ccnc1C(O)c1cccc(OCc2ccccc2)c1 (stereo unspecified)	none
CCOC(=O)c1cc(C#N)c(SCC(=O)c2cc(C#N)c(SC)nc2C)nc1C	none
CCOC(=O)c1cccc(NC(=O)CNC(=O)C2CCCCC2)c1	GRK2 aptamer HTS 54.0 | GRK2 CP1 inactive | FAM quench CP1 inactive
Cc1cc(NN)nc(NS(=O)(=O)c2ccccc2Cl)n1	none
Cc1cccc(NC(=O)CSc2c3c(nc4ccccc24)CCC3)n1	none | GRK2 confirm 2 inactive | FAM quench CP2 inactive
CCOc1ccccc1N1CC(C(=O)Nc2cc(Cl)ccc2C)CC1=O (stereo unspecified)	none
N#CCC(=O)Nc1ccc(C(=O)OCC(=O)Nc2ccc3ccccc3c2)cc1	none
Cc1c(CCNC=O)cc(C)c2c3c(oc12)CCCC3	none (no result: Bfl-1 A1 inh, GRK2 aptamer HTS, VLA-4 inh, NTR1 agonist)
COc1ccc(NC(=O)N(C)C[C@H]2Oc3ccc(NC(=O)CCC(F)(F)F)cc3C(=O)N([C@H](C)CO)C[C@@H]2C)cc1	GRK2 aptamer HTS 73 | GRK2 confirm 2 inactive | FAM quench CP2 inactive
Cc1cc(Cl)ccc1N(CC(=O)NCc1ccc2c(c1)OCO2)S(C)(=O)=O	GRK2 aptamer HTS 100 | GRK2 CP1 inactive | FAM quench CP1 inactive
COc1ccccc1N1C(=O)c2ccc(C(=O)Nc3cccc(C(C)=O)c3)cc2C1=O	none
